# Measurements from PubChem BioAssay (NCATS).
# Inconclusive results are not listed. Entries that show only a call come without a potency. Active and inactive are the calls of the source. Calls come from the whole dose curve; as a rule, active = well fitted inhibition curve with a large enough effect; inconclusive = small, poorly fitted or top-dose-only effect; inactive = flat fitted curve, though single readings scatter.
# System: Zika virus NS2B-NS3 protease
# Assay: Primary screen GU AMC qHTS for Zika virus inhibitors (AID 1347154); note: nearly all actives have a fitted effect of over 70% in size
# Settings: Zika NS2B-NS3 unlinked protease, AMC fluorogenic substrate; series mostly up to 54.1 µM
# Summary of the method: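 Fluorogenic AMC-substrate cleavage by noncovalent NS2B-NS3 protease complex (25 nM, pH 8.0 Tris buffer with Tween 20) followed for 15 minutes at room temperature (~20% conversion). Percent inhibition from ex340/em450 signal change, fitted by 4-parameter Hill equation.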
row,SMILES,Potency
1,CC(C)(C#N)c1cc(Cn2cncn2)cc(C(C)(C)C#N)c1,inactive
2,C[C@@H]1CN(c2c(F)c(N)c3c(=O)c(C(=O)O)cn(C4CC4)c3c2F)C[C@H](C)N1,inactive
3,O=S(=O)(O)CCS,inactive
4,Oc1c(Cl)cc(Cl)c2cccnc12,inactive
5,CN(Cc1cc(Br)cc(Br)c1N)C1CCCCC1,inactive
6,Cc1oc(=O)oc1CN1CCN(c2cc3c(cc2F)c(=O)c(C(=O)O)c2n3C(C)S2)CC1 (centres undefined),inactive
7,CN(C)c1ccc(C(=C2C=CC(=[N+](C)C)C=C2)c2ccc(N(C)C)cc2)cc1,inactive
8,CCC(=O)O[C@]1(C(=O)CCl)[C@@H](C)C[C@H]2[C@@H]3CCC4=CC(=O)C=C[C@]4(C)[C@@]3(F)[C@@H](O)C[C@@]21C,inactive
9,Cc1nnc(NS(=O)(=O)c2ccc(N)cc2)s1,inactive
10,C[C@@H](CN1CC(=O)NC(=O)C1)N1CC(=O)NC(=O)C1,inactive
11,Nc1[nH]c(=O)ncc1F,inactive
12,OC(Cn1cncn1)(Cn1cncn1)c1ccc(F)cc1F,inactive
13,COc1ccc(C(=O)CC(=O)c2ccc(C(C)(C)C)cc2)cc1,inactive
14,CC(=O)Oc1ccccc1C(=O)Nc1ncc([N+](=O)[O-])s1,inactive
15,CC(C)OC(=O)C(C(=O)OC(C)C)=C1SC=CS1,inactive
16,NC(=O)c1cccc(N)c1,inactive
17,CCC(C)(C)c1ccc(CC(C)CN2C[C@@H](C)O[C@@H](C)C2)cc1 (some centres undefined),inactive
18,CC(=O)[C@H]1CC[C@H]2[C@@H]3CC=C4C[C@@H](O)CC[C@]4(C)[C@H]3CC[C@]12C,inactive
19,CCCCOc1ccc(CC(=O)NO)cc1,inactive
